Screening data as filed in PubChem.
G9a block = qHTS Assay for Inhibitors of Histone Lysine Methyltransferase G9a. hit rate 8.8% among 350,000. Potency, µM (series often up to 102 µM), inactives show at the highest dose activity, negative = inhibition, most hits filed as inhibitors. AID 504332, 2011. G9a H3K9 monomethylation, AlphaScreen, 2 h; further: on the % scale 0 is the no-effect control and ±100 the full control effect; nearly all actives have a fitted effect of over 75% in size
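Quantitative HTS format: methyltransferase activity on a biotin-tagged H3K9 peptide is measured by AlphaScreen, using a rabbit anti-monomethyl-H3K9 antibody with streptavidin donor and anti-IgG acceptor beads. Final levels are 20 nM enzyme, 500 nM peptide, 20 uM SAM; 2 h RT.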
BAZ2B block = qHTS Assay for Inhibitors of BAZ2B. hit rate 4.4% among 360,000. AlphaScreen BAZ2B-H3K14Ac peptide displacement. Potency, µM (series often up to 114 µM), inactives show at the top dose activity change, negative = inhibition, usual class: inhibitors. Bromodomain adjacent to zinc finger domain protein 2B (Homo sapiens), Q9UIF8. AID 504333, 2011; further: on the % scale 0 is the no-effect control and ±100 the full control effect; nearly all actives have a fitted effect of over 60% in size
Target sequence (Q9UIF8 whole entry, looked up, the tested form may be a part): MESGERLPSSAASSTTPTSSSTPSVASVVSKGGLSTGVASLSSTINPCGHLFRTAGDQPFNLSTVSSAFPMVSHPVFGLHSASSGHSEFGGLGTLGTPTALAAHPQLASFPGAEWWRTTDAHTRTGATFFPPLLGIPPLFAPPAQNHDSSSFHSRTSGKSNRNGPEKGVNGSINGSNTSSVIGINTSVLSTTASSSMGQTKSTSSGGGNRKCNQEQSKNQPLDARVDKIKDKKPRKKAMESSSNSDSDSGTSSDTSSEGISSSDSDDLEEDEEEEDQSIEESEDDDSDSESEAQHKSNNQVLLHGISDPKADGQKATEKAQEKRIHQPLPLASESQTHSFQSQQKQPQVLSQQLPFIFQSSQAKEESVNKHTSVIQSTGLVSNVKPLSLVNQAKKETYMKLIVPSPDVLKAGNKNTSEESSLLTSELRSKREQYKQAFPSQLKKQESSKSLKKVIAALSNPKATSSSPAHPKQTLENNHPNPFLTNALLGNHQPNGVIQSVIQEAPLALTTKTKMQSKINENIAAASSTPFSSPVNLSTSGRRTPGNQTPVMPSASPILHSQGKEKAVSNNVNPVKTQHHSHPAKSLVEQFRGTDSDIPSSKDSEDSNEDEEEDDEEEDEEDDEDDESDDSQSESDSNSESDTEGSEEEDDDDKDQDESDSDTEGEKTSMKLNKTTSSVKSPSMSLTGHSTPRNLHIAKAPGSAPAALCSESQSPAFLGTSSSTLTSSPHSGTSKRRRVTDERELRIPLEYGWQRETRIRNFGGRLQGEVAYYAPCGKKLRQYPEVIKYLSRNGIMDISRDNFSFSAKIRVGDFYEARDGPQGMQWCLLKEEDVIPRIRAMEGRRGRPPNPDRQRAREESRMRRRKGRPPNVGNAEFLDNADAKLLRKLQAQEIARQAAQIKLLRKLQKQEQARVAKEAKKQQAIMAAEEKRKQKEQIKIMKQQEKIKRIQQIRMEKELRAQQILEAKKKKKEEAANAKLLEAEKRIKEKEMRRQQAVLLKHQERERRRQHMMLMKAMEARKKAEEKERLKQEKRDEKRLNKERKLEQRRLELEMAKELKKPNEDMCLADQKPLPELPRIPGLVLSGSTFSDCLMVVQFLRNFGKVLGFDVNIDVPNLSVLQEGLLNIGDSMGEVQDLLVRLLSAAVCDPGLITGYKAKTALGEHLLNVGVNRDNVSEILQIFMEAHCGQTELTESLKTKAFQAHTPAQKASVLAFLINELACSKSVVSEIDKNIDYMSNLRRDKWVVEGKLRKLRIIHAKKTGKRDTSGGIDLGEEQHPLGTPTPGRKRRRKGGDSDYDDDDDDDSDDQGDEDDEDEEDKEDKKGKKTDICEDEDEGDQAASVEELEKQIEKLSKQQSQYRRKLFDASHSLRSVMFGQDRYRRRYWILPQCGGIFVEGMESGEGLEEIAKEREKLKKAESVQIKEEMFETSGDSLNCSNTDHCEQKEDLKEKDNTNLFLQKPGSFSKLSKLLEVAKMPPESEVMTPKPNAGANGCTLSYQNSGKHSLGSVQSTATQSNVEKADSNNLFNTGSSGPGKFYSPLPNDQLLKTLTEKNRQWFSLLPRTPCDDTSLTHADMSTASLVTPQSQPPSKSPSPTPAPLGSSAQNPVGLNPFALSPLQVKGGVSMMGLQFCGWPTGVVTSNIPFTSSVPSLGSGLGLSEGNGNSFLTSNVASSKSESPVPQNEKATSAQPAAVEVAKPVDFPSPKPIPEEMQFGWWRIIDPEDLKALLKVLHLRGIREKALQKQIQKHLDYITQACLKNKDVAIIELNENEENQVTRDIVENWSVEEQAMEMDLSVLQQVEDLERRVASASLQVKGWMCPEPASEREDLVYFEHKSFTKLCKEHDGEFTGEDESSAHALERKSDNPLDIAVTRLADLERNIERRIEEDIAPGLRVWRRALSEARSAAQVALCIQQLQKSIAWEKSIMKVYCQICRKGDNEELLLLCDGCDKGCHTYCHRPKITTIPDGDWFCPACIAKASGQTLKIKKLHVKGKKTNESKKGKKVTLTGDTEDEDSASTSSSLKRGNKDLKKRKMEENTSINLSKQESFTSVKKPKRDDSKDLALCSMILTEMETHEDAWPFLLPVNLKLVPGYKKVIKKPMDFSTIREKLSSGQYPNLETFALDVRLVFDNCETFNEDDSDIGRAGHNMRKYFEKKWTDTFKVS
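BAZ2B (50 nM) with biotin-H3(5-23)K14Ac peptide (50 nM) in PBS pH 7.4, 0.01% Tween-20, preformed 30 min, then compound 30 min at room temperature; top concentration 110uM. AlphaScreen streptavidin donor/nickel chelate acceptor beads (10 ug/mL final), 20 min dark, signal read.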
JMJD2A Tudor = qHTS Assay for Inhibitors of JMJD2A-Tudor Domain; AlphaScreen JMJD2A-Tudor / H3K4me3 peptide binding; hit rate 4.4% among 390,000; Potency, µM (highest dose often 114 µM), without a hit: top-dose activity change, negative = inhibition, actives largely listed as inhibitors; Lysine-specific demethylase 4A (Homo sapiens), O75164; further: on the % scale 0 is the no-effect control and ±100 the full control effect; nearly all actives have a fitted effect of over 50% in size
Sfp PPTase inh = qHTS Assay for Inhibitors of Bacillus subtilis Sfp phosphopantetheinyl transferase (PPTase) | Biochemical Sfp PPTase activity, qHTS | Potency, µM, without a hit: largest response in the series, negative = inhibition, most hits filed as inhibitors | hit rate 3.5% among 310,000;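 further: the enzyme is Sfp with the accession as filed and its product quenches rhodamine fluorescence; 0% = enzyme reaction without inhibitor and -100% = no enzyme wells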
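Buffer: 50 mM Hepes-Na pH 7.6, 10 mM MgCl2, 0.01% Nonidet P-40, 0.01% BSA. Enzyme 15 nM, pre-exposed to compound 15 min; substrates then added and fluorescence change tracked over 30 min.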
HP1b binding inh = HTS for Inhibitors of HP1-beta Chromodomain Interactions with Methylated Histone Tails | Chromobox protein homolog 1 (Homo sapiens), P83916 | AlphaScreen HP1-beta / biotin-H3K9me3 peptide binding | Potency, µM (highest dose often 114 µM), without a hit: at the highest dose activity change, negative = inhibition, hits mostly inhibitors | hit rate 0.56% among 390,000 | AID 540317, 2011; further: nearly all actives have a fitted effect of over 70% in size
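AlphaScreen: HP1-beta (50 nM) preformed 30 min with biotin-H3(1-18)K9me3 peptide (50 nM) in PBS pH 7.4, 0.01% Tween-20. Compound added for 30 min at RT, then streptavidin donor/nickel chelate acceptor beads (10 ug/mL) for 30 min.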
An asterisk follows results filed as active; u = inconclusive; x = no result shown; [ ] = dose if it differs, or a comment. Rows were chosen to be rich in hits. Some 12% of all compounds tested hit in one or more screens of this group. The call rests on the fitted dose curve; in most records, active means well fitted curve in the direction sought with a large enough effect; inconclusive means small, poorly fitted or top-dose-only effect, or another doubt; inactive means no such curve, though single readings can be large; an effect the other way counts as inactive or inconclusive. Potency means the concentration at half of the fitted maximal effect.

SMILES	G9a block	BAZ2B block	JMJD2A Tudor	Sfp PPTase inh	HP1b binding inh
Cc1ccc(NC(=O)COC(=O)COc2ccc(Cl)cc2C)c([N+](=O)[O-])c1	28µM*	u	u	0%	-25%
C=CCNC(=O)c1ccc2c(=O)n(CCCN3CCCC3=O)c(=S)[nH]c2c1	u	u	50µM*	79µM*	11%
CCOc1ccc(NC(=O)c2c(NC(=O)c3ccccc3F)sc3c2CCC3)cc1	0%[59 µM]	3%	-11%	x	36%
CCOc1ccccc1OCC(=O)Nc1ccc(N2CCOCC2)cc1N1CCOCC1	56µM*	-35%	u	x	-8%
Cc1c(NS(=O)(=O)c2cc(C(=O)NCCN(C)C)ccc2Cl)c(=O)n(-c2ccccc2)n1C	u	79µM*	u	11%	10%
COCCNC(=O)CN1C(=O)c2cccnc2Oc2ccc(Cl)cc21	-6%[59 µM]	1%	9%	x	40%
COc1ccc(N=C2C(=Nc3ccc(OC)cc3)N(c3ccc(OC)cc3)C(=S)N2C)cc1	5µM*	2.8µM*	8.9µM*	10%	7.1µM*
CCC(=O)N1CC2(CC(c3cccc(NC(=O)CC(c4ccccc4)c4ccccc4)c3)=NO2)C[C@H]1C(N)=O (some centres not stated)	18%[12.7 µM]	u	-22%	-5%	0%
CNCCCOc1cccc(OC(C)C)c1	13µM*	50µM*	1.6µM*	-16%	u
N#Cc1c(-c2ccccc2)nc(SCC(=O)NC2CCCCC2)[nH]c1=O	-46%	14%	-3%	14%	24%
N#Cc1c(-c2ccccc2)cc(-c2cccs2)nc1SCC(=O)O	8.9µM*	-5%	-13%	56µM*	4%
CN(C)/C=C/C(=O)c1ccc(-c2ccc(Cl)cc2Cl)o1	45µM*	u	-22%[57.1 µM]	-22%	-21%
Cc1cccc(C2c3[nH]c4ccccc4c3CCN2C(=O)Cc2n[nH]c(C)n2)n1 (configuration not stated)	-20%	-3%	-21%	-1%	29%
Cc1cc(N)ccc1-n1c(C)ccc1C	14µM*	-3%	u	-9%	-23%
COCCNC(=S)N(CCc1c(C)[nH]c2ccc(F)cc12)Cc1ccc(C)cc1	-3%	u	u	13%	12%
CC12CCC(=O)N1C(C(=O)Nc1nc(-c3ccccc3Cl)cs1)CS2 (configuration not stated)	50µM*	-9%	-35%	x	-3%
Cc1ccc(C)c(Cn2c(O)c(N=NC(=S)Nc3ccccc3F)c3ccccc32)c1	u	1%	u	-17%	u
COc1ccc(N=Cc2cc(Cc3ccccc3Cl)cc([N+](=O)[O-])c2O)cc1OC	40µM*	u	u	8%	-14%
COc1ccc(Nc2nc(-c3ccc(OC)cc3)cs2)cc1	-27%	-1%	-1%	-6%	28%
Cc1ccc(NC(=O)CSc2nc3ccc(Nc4nc(N5CCOCC5)nc(N5CCOCC5)n4)cc3s2)cc1	35µM*	-20%	-18%	u	17%
O=C(O)c1ccccc1/C=N/NC(=O)c1cc(-c2ccco2)nc2ccccc12	14µM*	20µM*	50µM*	10µM*	u
CC(=O)C1=NOC2C(=O)N(c3ccc(Cl)cc3)C(=O)C12 (configuration not stated)	u	-32%	4%	9%	48%
O=C(c1ccncc1)N1CCC[C@@]2(CCN(c3ncccn3)C2)C1	-2%[12.7 µM]	x	x	20%	x
Cc1ccccc1CC1(CO)CCCN(C(=O)c2ccc3ncccc3c2)C1 (configuration not stated)	x	1%	8.9µM*	-3%	-2%
O=C(NC1CCCN(c2ccc(C(F)(F)F)cn2)C1)c1ccnc(Cl)c1 (configuration not stated)	x	6%	-1%	-5%	25%
